In the library only some 4.7% were active in any assay of this set; here they are far more common.
tim23-1 inh: growth inhibitors of tim23-1 mutant yeast | hit rate 1.3% among 330,000 | S. cerevisiae tim23-1 growth, BacTiter-Glo luminescence, 24 h | inhibition, % at 20 µM;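 active means growth inhibition of the mutant yeast at or above 50%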;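 further: temperature-sensitive mutant grown at 25 °C; plate controls were DMSO-treated mutant yeast for no effect and medium wells lacking yeast for full effect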
ATG4B inhibitor: blocks human ATG4B protease cleavage of LC3 substrate; inhibition, % at 8.33 µM; ATG4B cleavage of LC3-PLA2, NBD-HPC fluorescence, 1 h; hit rate 0.51% among 340,000; Q9Y4P1; in the data active means inhibition above about 40%
Target sequence (Q9Y4P1 whole entry, looked up): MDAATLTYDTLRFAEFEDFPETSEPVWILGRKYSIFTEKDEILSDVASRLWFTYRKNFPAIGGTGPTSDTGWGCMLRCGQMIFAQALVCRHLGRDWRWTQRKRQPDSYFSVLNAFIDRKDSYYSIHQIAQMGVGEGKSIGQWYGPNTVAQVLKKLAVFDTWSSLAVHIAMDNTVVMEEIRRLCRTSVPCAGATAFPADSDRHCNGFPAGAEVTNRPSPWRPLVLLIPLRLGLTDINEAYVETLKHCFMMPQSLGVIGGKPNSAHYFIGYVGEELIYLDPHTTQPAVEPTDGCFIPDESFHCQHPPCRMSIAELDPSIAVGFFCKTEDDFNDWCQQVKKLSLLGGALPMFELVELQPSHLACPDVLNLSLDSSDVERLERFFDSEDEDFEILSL
SKKanGAS inh: inhibitors of SKKanGAS S. pyogenes growth in kanamycin (SK-promoter or general growth effect); BacTiter-Glo, 6 h; inhibition, % at 7.5 µM; hit rate 1.3% among 300,000; AID 1662;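 active means mean replicate score, as percent of positive control median, at least 50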;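 further: strain carries kanamycin resistance gene driven by streptokinase promoter and grows in 40 µg/ml kanamycin; loss of luminescence reflects streptokinase promoter inhibition or plain growth inhibition; 0% = median of DMSO wells and 100% = positive control at its reference dose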
PfHsp90 set2: inhibits growth of yeast expressing Plasmodium falciparum Hsp90 | S. cerevisiae expressing PfHsp90, BacTiter-Glo ATP, 48 h; yeast lacking PDR1 and PDR3 efflux regulators | inhibition, % at 9.4 µM | hit rate 0.32% among 310,000 | AID 504621;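 active means every replicate shows inhibition above about 80%, whatever the replicate mean, limit read from the data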;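 further: 0% = DMSO neutral controls and 100% = 20 µM radicicol positive controls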
tim10-1 inh: inhibits growth of tim10-1 mutant yeast | inhibition, % at 20 µM | hit rate 2.2% among 330,000 | S. cerevisiae tim10-1 ts strain growth, BacTiter-Glo, 24 h | AID 463190;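 active means inhibition of at least 40%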;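 further: mutant grown at 25 °C; 0% = DMSO wells with yeast and 100% = wells holding no yeast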
TIM10 inh: inhibits growth of TIM10 yeast strain; S. cerevisiae TIM10 strain growth, BacTiter-Glo luminescence, 24 h; inhibition, % at 10 µM; hit rate 1.4% among 330,000;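 active means inhibition of 40% or more at the single tested concentration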;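 further: wild-type TIM10 isogenic control strain grown at permissive 25 °C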
Starred values were filed as active, the others as inactive; x = no result given.

SMILES | tim23-1 inh | ATG4B inhibitor | SKKanGAS inh | PfHsp90 set2 | tim10-1 inh | TIM10 inh
CCOc1ccc2nc(NC(=O)CN3CCC(n4nnc5cc(C(F)(F)F)ccc54)CC3)sc2c1 | 6.1 | -20.0 | 52.3* | 11.8 | 34.1 | 19.8
Cc1ccc(S(=O)(=O)c2c(C)nn(C(C)(C)C)c2OC(=O)C(C)(C)C)cc1 | 39.4 | 0.5 | -4.6 | -15.4 | 31.8 | 7.5
COc1cccc(C(=O)OC(C)CN2CCCC2)c1 (stereo not given) | 8.9 | 3.2 | 1.3 | 1.2 | 8.1 | -11.8
O=C(Nc1nc(-c2ccccc2)c(-c2ccccc2)o1)c1ccc(F)cc1 | 22.9 | 7.3 | 100.6* | 104.7* | 32.5 | 34.7
CC1(C)Cc2nc3sc(C(=O)O)c(N)c3cc2CS1 | 9.6 | x | -5.6 | x | 5.2 | 12.7
CC(C)C[C@H](NC(=O)c1[nH]cnc1C(=O)N[C@@H](Cc1ccccc1)C(=O)OC(C)(C)C)C(=O)OC(C)(C)C | 18.6 | -8.1 | 82.8* | -19.6 | 17.4 | 26.4
COc1ccc(-n2nnnc2/C(=C/N(C)C)C(=O)c2ccccc2)cc1 | 11.3 | -10.8 | 0.9 | -2.7 | 13.0 | 15.8
COc1ccc(C2C(C#N)=C(N)Oc3cc(C)n(Cc4ccncc4)c(=O)c32)cc1 (stereo not given) | 9.8 | -0.2 | -0.4 | -1.0 | -4.6 | 11.2
Cc1cc(Cl)ccc1OCC(=O)N/N=C/c1ccc(OC2OC(CO)C(O)C(O)C2O)cc1 (stereo not given) | -5.4 | -6.5 | -0.2 | 1.0 | 14.6 | 8.0
Cc1ccc(C#N)c(SCc2ccccc2F)n1 | 10.5 | -1.7 | 36.1 | x | 1.8 | 11.8
COc1ccc(C(CC(=O)N2CCCC(C)C2)c2c(OC)cc(OC)c3c(-c4ccccc4)cc(=O)oc23)cc1 (stereo not given) | 21.8 | 13.4 | 66.5* | -28.6 | 22.2 | 14.5
COc1ccc(NC(=O)Cc2ccccc2)cn1 | 7.4 | -5.0 | -3.1 | 16.3 | -2.6 | 5.2
O=C(N/N=C\c1cc(Br)ccc1O)c1ccc(S(=O)(=O)N2CCCCC2)cc1 | 6.1 | 4.3 | 106.0* | -4.1 | 17.9 | 25.6
Clc1ccc(-c2nnnn2-c2ccc(Cl)c(Cl)c2)cc1Cl | -19.5 | -2.7 | 58.4* | -62.4 | 7.1 | -1.6
CCCCCc1nnc(NC(=O)CS(=O)(=O)Cc2ccccc2)s1 | 1.4 | -2.8 | -3.5 | x | 3.0 | 10.5
COCCN(C(=O)CCC(=O)Nc1cc(C)on1)C(C(=O)NC1CCCC1)c1ccccc1C (stereo not given) | 12.6 | 1.5 | -3.0 | 10.6 | -5.8 | 10.3
CC(C)c1ccc(N=c2c([N+](=O)[O-])nn(-c3ccc4c(c3)OCCO4)n2O)cc1 | 29.7 | -13.2 | 21.1 | 3.2 | 22.3 | 23.6
CCOc1cc(CNC(CC)CO)ccc1OCC(=O)Nc1cccc(C(F)(F)F)c1 (stereo not given) | 26.8 | 4.1 | 14.9 | -13.9 | 0.1 | 14.1
CC(C)(C)c1ccc(C(=O)CC(=O)c2cc(Cl)ccc2O)cc1 | 20.7 | -0.5 | 90.8* | 20.3 | 36.0 | 20.4
Cc1ccc(O)c(C2=NNC(c3ccc(Cl)cc3)C2)c1 (stereo not given) | 31.4 | 1.3 | 56.7* | -19.2 | 23.3 | 19.7
Cc1ccc(C2CC(c3cccs3)=NN2C(=O)c2ccc(Br)o2)cc1 (stereo not given) | 34.5 | 2.9 | 88.5* | x | 18.8 | 22.0
Oc1ccc(N=Nc2ccc3c(c2)OCCO3)c2cccnc12 | 40.0 | -0.2 | 87.6* | -57.9 | 22.7 | -10.6
O=C(Cn1cnc([N+](=O)[O-])c1)c1ccc(Cl)cc1 | -106.7 | 5.1 | -3.7 | -6.0 | -225.6 | -296.6
CS(=O)(=O)Nc1ccc(C(=O)NC2CC3CCC2C3)cc1 (stereo not given) | 17.8 | -15.0 | 3.7 | 3.8 | 3.1 | 12.6
CCCSc1cc(N2CCCC2)nc(-c2ccccc2)n1 | -4.6 | 9.9 | 51.9* | 5.9 | 0.6 | 3.1
SMILES | tim23-1 inh | ATG4B inhibitor | SKKanGAS inh | PfHsp90 set2 | tim10-1 inh | TIM10 inh
CCOc1ccc2oc(C(=O)N3CCN(c4ccccc4OCC)CC3)c(C)c2c1 | 35.4 | 7.2 | 25.9 | x | 30.2 | 14.2
Cc1ccc(C(=O)OC2OC(=O)C(Cl)=C2N2CCOCC2)cc1 (stereo not given) | 26.2 | -2.4 | 74.8* | 7.4 | 34.5 | 13.0
Cc1nnc(SCC(=O)Nc2cc(C(F)(F)F)ccc2N2CCOCC2)o1 | -3.7 | -12.8 | 1.6 | x | 14.8 | 11.7
COCCN1C(=O)/C(=C/c2ccc(OCc3ccc(C(=O)O)cc3)c(OC)c2)SC1=Nc1ccccc1 | 6.3 | 10.3 | 91.0* | -7.3 | 23.6 | 21.6
COc1ccc(-c2nnc(NC(=O)c3cc(Cl)ccc3Cl)o2)cc1 | 0.9 | -2.6 | 86.1* | -28.1 | 33.1 | 14.7
O=C(N/N=C/c1ccc2c(c1)OCO2)c1ccc2c(c1)OCO2 | 1.1 | -5.9 | -4.0 | -2.9 | -9.2 | -0.9
Cc1ccc2c(=O)[nH]c(Nc3nc(C)cc(-c4ccccc4)n3)nc2c1 | -23.4 | 4.0 | 89.0* | -3.2 | 5.1 | 18.7
Cc1cccc(C(=O)NCC(=O)N2CCOCC2)c1 | 6.9 | -1.8 | 50.8* | 21.4 | -0.6 | -7.0
CC(C)C(=O)Nc1cc(C(F)(F)F)ccc1N1CCOCC1 | 7.1 | -1.8 | 4.9 | -11.7 | -4.8 | 4.1
O=C(Nc1cccc(C(F)(F)F)c1)Oc1ccc(Cl)c2cccnc12 | x | 5.3 | 99.3* | 124.3* | x | x
COc1ccc(-c2nnc(NC(=O)c3ccc(F)cc3)o2)cc1 | 10.8 | 2.1 | 91.1* | -113.2 | 8.8 | -9.3
O=C(CCCNC(=O)c1ccc(Cl)cc1)OCc1cccc(Br)c1 | 20.3 | -1.0 | -22.6 | 113.4* | -10.1 | -17.4
Cc1cc(C)cc(Nc2nc3ccccc3c(=O)[nH]2)c1 | 1.6 | 9.7 | -4.8 | -4.2 | 9.5 | 11.7
CCOC(=O)C1(Cc2cccc(Cl)c2)CCCN(C(=O)CCC(=O)N(C)C)C1 (stereo not given) | 3.9 | 16.7 | 4.3 | 3.6 | 13.8 | 18.3
O=[N+]([O-])c1cc(Br)cc(C=Nc2ccc3c(c2)OCO3)c1O | 31.7 | 17.1 | 54.3* | -9.0 | 19.3 | 4.3
O=C(c1ccc(F)cc1)c1cc2ccc(O)cc2oc1=O | 28.5 | 5.0 | 65.4* | 15.7 | 29.9 | 24.8
COc1cc(CN2CCCCCC2)cc(OC)c1O | -0.9 | 0.1 | -3.9 | 6.7 | 18.2 | -1.7
Cc1nn(C)c(C)c1CCC(=O)N1CCCC(C(=O)c2cccc(OC(C)C)c2)C1 (stereo not given) | 2.1 | -7.4 | 6.2 | -23.7 | 10.7 | 6.8
C=CCN(CC=C)C(=S)NC(=O)Cc1cccc2ccccc12 | 35.4 | -3.4 | 24.2 | -2.1 | 39.1 | 37.3
Cc1onc(-c2ccccc2)c1C(=O)NNC(=S)NC(=O)c1ccc2c(c1)OCO2 | 48.5 | -10.3 | 98.2* | -3.1 | 15.4 | 26.8
CC1=CC(C)(C)n2c(O)c(N=N)c3c(C)c(C)cc1c32 | 34.2 | 27.1 | 67.7* | 20.2 | 30.1 | 23.9
CCOc1ccc(/C=N/NC(=S)NC2CC3C=CC2C3)cc1 (stereo not given) | 7.7 | -5.5 | 64.2* | 6.1 | 14.1 | 20.3
COc1ccc(CN2C(=O)c3ccccc3C(/C=N\OCc3ccc(C)cc3)C2=O)cc1 (stereo not given) | 34.2 | 28.4 | 106.2* | x | 11.5 | 15.6
